Compound activity deposited in PubChem by National Center for Advancing Translational Sciences (NCATS).
Rows were chosen to be rich in hits. Some 11% of all compounds tested hit in one or more screens of this group.
hNpr1 antagonist: blocks ANP-stimulated signaling of human Npr1 receptor; HEK293 hNpr1 GloSensor cGMP, ANP-stimulated luminescence; Potency, µM (doses to about 46.3 µM), without a hit: at the top dose activity change, negative = inhibition, most hits filed as inhibitors; hit rate 1.6% among 76,000; calls by dose curve; also: nearly all actives have a fitted effect of over 60% in size
Target sequence (P16066 whole entry, looked up): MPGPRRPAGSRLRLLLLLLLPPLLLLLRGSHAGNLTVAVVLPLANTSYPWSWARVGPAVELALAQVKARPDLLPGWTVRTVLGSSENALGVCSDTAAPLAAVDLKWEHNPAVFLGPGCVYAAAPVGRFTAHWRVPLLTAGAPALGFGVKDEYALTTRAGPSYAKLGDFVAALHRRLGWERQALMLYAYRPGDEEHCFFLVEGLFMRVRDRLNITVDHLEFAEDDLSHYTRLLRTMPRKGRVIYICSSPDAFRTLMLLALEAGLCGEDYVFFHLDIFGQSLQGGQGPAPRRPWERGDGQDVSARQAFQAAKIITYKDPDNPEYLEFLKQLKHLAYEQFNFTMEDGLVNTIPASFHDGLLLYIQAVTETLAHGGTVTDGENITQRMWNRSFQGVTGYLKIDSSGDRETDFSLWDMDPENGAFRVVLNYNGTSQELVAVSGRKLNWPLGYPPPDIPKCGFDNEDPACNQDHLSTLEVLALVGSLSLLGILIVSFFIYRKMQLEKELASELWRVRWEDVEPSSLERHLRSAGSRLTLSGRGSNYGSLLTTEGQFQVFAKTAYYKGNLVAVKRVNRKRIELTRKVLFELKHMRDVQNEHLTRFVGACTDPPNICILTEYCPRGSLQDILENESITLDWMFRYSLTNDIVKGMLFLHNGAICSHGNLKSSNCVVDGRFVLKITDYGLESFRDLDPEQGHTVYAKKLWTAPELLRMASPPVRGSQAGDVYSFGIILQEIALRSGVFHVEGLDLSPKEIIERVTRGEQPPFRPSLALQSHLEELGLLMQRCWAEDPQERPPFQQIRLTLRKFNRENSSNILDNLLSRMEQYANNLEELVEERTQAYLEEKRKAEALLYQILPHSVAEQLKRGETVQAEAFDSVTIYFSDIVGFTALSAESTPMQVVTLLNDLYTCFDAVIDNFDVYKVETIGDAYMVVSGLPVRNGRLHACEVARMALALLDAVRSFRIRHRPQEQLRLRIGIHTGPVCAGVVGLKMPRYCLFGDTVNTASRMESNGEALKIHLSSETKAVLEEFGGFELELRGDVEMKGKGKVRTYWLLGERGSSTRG
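HEK293 cells stably expressing human Npr1 and cGMP GloSensor pGS-40F, loaded 2 h with 2% GloSensor reagent, given compound 30 min at room temperature. Luminescence read before and 20 min after 0.1 nM hNppA.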
HEK cytotox: cytotoxic compounds in HEK 293 cells; HEK 293 viability, ATP luminescence (CellTiter-Glo), 48-72 h; Potency, µM (series often up to 115 µM), for the others: at the highest dose activity change, negative = cytotoxicity, hits mostly inhibitors; hit rate 6.6% among 94,000; AID 1345083; also: nearly all actives have a fitted effect of over 60% in size
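ATP-coupled CellTiter-Glo luminescence served as viability read-out, recorded 10 min after reagent addition at room temperature. HEK 293 cells, 250 cells/well, had been incubated with pintool-transferred compound for 48 or 72 hr at 37 degree Celsius.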
NIH3T3 tox: NIH 3T3 cell cytotoxicity | hit rate 4.3% among 94,000 | Potency, µM (titrated, usually from 96.7 µM), for inactives: top-dose activity change, negative = cytotoxicity, usual class: inhibitors | NIH 3T3 viability, CellTiter-Glo ATP luminescence, 48-72 h | AID 1345082; also: nearly all actives have a fitted effect of over 55% in size
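Cytotoxicity was measured by CellTiter-Glo ATP luminescence after 48 or 72 h compound exposure at 37 °C. Mouse NIH 3T3 fibroblasts were seeded at 400 cells/well and dosed by 23 nL pin transfer.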
FLuc inh: inhibitors of firefly (Photinus pyralis) luciferase. Potency, µM (doses to about 115 µM), usual class: inhibitors. purified P. pyralis luciferase, luminescence, biochemical. hit rate 2.5% among 76,000. P08659; also: nearly all actives have a fitted effect of over 65% in size
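FLuc 10nM, D-luciferin 10uM, ATP 10uM, Mg acetate 10mM, Tris acetate pH 7.5, Tween/BSA; cpd qHTS; enzyme added last; CCD luminescence.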
* = called active by the depositor; i = inactive; ? = inconclusive; . = no result given; ! = repeats disagree; [ ] = dose if it differs, or a comment. Unless noted, calls follow the shape of the dose curve; as a rule, active = well fitted curve in the direction sought with a large enough effect; inconclusive = small, poorly fitted or top-dose-only effect, or another doubt; inactive = no such curve, though single readings can be large; an effect the other way counts as inactive or inconclusive. % is scaled to controls: 0 for no effect and ±100 for the full control effect; potency is read from the fitted curve at half-maximal effect.

SMILES	hNpr1 antagonist	HEK cytotox	NIH3T3 tox	FLuc inh
CC(c1ccc(F)cc1)N1Cc2cc(NC(=O)Cc3cccs3)ccc2OCC1=O (configuration not stated)	?	39.8µM*	?	i
COc1ccc(-n2nc(C)c([C@H]3C=C[C@@H](OC(=O)Nc4ccc(Br)cc4)C3)c2C)cc1	11.2µM*	?	?	35.5µM*
CC(C)C[C@@H]1N[C@H](C(=O)NCc2ccco2)Cc2cn(Cc3nccn3C)c3cccc1c23	-13.2%	31.6µM*	?	i
COc1cccc(-c2cc(-c3c(C)noc3C)c3cncn3c2)c1	-15.1%[70.6 µM]	?	39.8µM*	i
CC(C)N1CC2(CCN(C(=O)C3CC3)CC2)C1c1ccccc1 (configuration not stated)	.	1.4%	-8.5%	.
O=C(NC1CCN(c2ccnc3ccnn23)CC1)c1ccc(F)cc1	.	?	-30.1%	.
Cc1ccc(-c2cc(C(=O)N3CCC(c4ncccn4)CC3)c3cnn(C)c3n2)c(C)c1	.	?	-24.6%	.
CC(C)(C)C(=O)N1CCC(C(=O)N2CCC(N3Cc4ccccc4C3=O)CC2)CC1	.	-9.4%	-7.9%	.
Fc1ccc(-c2noc([C@@H]3Cc4nc[nH]c4CN3CCCc3ccccc3)n2)cc1Cl	-12.3%	?	?	?
COCCNC(=O)c1cn2cc(-c3cccnc3)sc2n1	.	3.1%	-21.6%	.
CN1CCOc2c(C(=O)NCCc3cnc[nH]3)cc(-c3cccc4[nH]ccc34)cc21	-0.8%[70.6 µM]	?	89.1µM*	?
O=C(NCc1ccccc1Cl)C1CCCN(Cc2cccc(-c3ccc(F)cc3F)c2)C1 (configuration not stated)	.	44.7µM*	?	.
CCCCCC(=O)N1C[C@@H](C(N)=O)[C@@H]2Oc3ccc(Cl)cc3[C@@H]21	.	?	-29.6%	.
O=C(c1ccccc1F)N1CCCC(c2nn(-c3ccccn3)c(=O)[nH]2)C1 (configuration not stated)	.	?	-27.1%	.
CN(Cc1cccc(C(F)(F)F)c1)C(=O)c1cccc(C(F)(F)F)c1	11.2%	?	?	i
CCC(=O)N(C1CCOCC1)C1CCN(S(=O)(=O)c2cccc(C)c2)CC1	-2.2%	0.6%	-18.8%	i
CC(NC(=O)c1cc(-c2ccncc2)cn1C)c1ccc(F)cc1 (configuration not stated)	-9.9%	79.4µM*	-24.1%	i
COCCNC(=O)C1CCCN(Cc2cccc(-c3ccsc3)c2)C1 (configuration not stated)	.	-26.6%	?	.
O=C(Nc1ccc(F)cc1)OC1CN(Cc2ccco2)C(=O)CN(C(=O)c2cccs2)C1 (configuration not stated)	.	?	-17.9%	.
CC1Oc2ccc(NS(=O)(=O)c3ccc(Cl)cc3)cc2CN(Cc2ccccc2F)C1=O (configuration not stated)	?	?	35.5µM*	i
Cc1cc(CN2CCn3c(nnc3-c3ccccc3)C2)no1	.	1.2%	?	.
CCN1c2cc(C(=O)Nc3ccc(C)cc3)ccc2C(=O)N2CCCCCC21 (configuration not stated)	-23.5%	39.8µM*	?	?
CCc1nc(NCc2cn[nH]c2-c2ccc(Cl)cc2)c2cnn(C)c2n1	-0.7%	?	44.7µM*	i
O=C(C1CCc2ncc(-c3ccsc3)n2C1)N1CCC(Cc2ccccc2)CC1 (configuration not stated)	4.0%	-22.0%	-27.2%	i
Cc1cc(C)c(CNC(=O)c2nc(-c3ccc(CN(C)C)cc3)cc3c2ccn3C(C)C)c(=O)[nH]1	-2.3%	?	14.1µM*	i
SMILES	hNpr1 antagonist	HEK cytotox	NIH3T3 tox	FLuc inh
CC(=O)Nc1cccc(-c2ccc3ncn(-c4ccc(F)cc4F)c(=O)c3n2)c1	-1.7%[70.6 µM]	89.1µM*	?	i
CCN1c2cc(C(=O)Nc3ccc(OC)c(Cl)c3)ccc2C(=O)N2CCCCCC21 (configuration not stated)	-21.6%	11.2µM*	?	i
CC(C)CN1C(=O)c2ccccc2C(C(=O)NCc2ccccn2)C12CCCCC2 (configuration not stated)	-1.2%	?	-26.7%	i
COc1ccc(N2CC3(COCC2=O)CN(c2ccc(C(F)(F)F)cn2)C3)cn1	0.8%[70.6 µM]	-19.9%[172 µM]	39.8µM*	i
CCOc1ccc(NC(=O)Cn2c(Nc3cc(C)cc(C)c3)nc(C)cc2=O)cc1	-27.4%	?	31.6µM*	i
CC(C)CCNC(=O)c1cnc2c(c1)N(C(=O)Cc1cccc(C(F)(F)F)c1)CCC2	-0.9%[70.6 µM]	?	?	i
O=C(C1CN(C2CCCC2)C(=O)N1)N1CCN(Cc2ccccc2)CC1 (configuration not stated)	.	-8.7%[172 µM]	-24.4%[138 µM]	.
O=C(NC1CCN(c2cc(-c3ccccc3)[nH]n2)CC1)c1ccccc1	-25.2%	?	?	i
Cc1cc2cc(-c3c(C)noc3C)nc(-c3cccc([S+](C)(=O)[O-])c3)c2o1	-21.4%[70.6 µM]	?	11.2µM*	i
COc1ccc(CN2CC(Oc3ccccc3C(=O)NC3CC3)C2)cc1OC	-12.6%	-2.2%	-13.8%	i
CNC(=O)c1cc(-c2ccc(C(F)(F)F)cc2)nc2c1cnn2C	.	-20.2%	?	.
Cc1cc(=O)n(CC(=O)Nc2ccccc2C)c(-c2ccc(Cl)cc2)n1	-3.2%	?	35.5µM*	i
COc1ccc2nc3n(c2c1)[C@@H](CNS(=O)(=O)Cc1ccccc1)COC3	-17.5%[70.6 µM]	?	89.1µM*	i
CN1CCC(NC(=O)c2cccc3c2CCN3C(=O)C2CC2)CC1	4.3%	2.2%	-9.9%	i
CCN1c2cc(C(=O)Nc3ccc(C)cc3Cl)ccc2C(=O)N2CCCCCC21 (configuration not stated)	-1.1%	50.1µM*	?	i
COc1ccc(CNC(=O)C[C@@H]2CCNC[C@@H]2Cc2cc(-c3ccc(C(C)(C)C)cc3)on2)cc1	2.1%	?	25.1µM*	i
CCC1Oc2ccc(NC(=O)Cc3ccccc3)cc2CN(Cc2ccc3c(c2)OCO3)C1=O (configuration not stated)	-15.2%	35.5µM*	?	i
Cc1cccc(OCCc2noc(C3CNC3)n2)c1	?	28.2µM*	28.2µM*	i
O=C1N(Cc2ccccc2F)CCOC12CCN(Cc1ccccc1F)CC2	-7.5%[70.6 µM]	?	-29.8%[138 µM]	i
COc1ccc(CN2C(=O)[C@H](OC)[C@@H]2C2=CCN(C(=O)c3ccco3)CC2)cc1	.	?	-27.8%	.
Cc1ccccc1C(=O)N1CCC2(CC1)CCN(CCc1ccccc1)c1ccccc1O2	1.5%	28.2µM*	?	i
Cc1cc(C(=O)N2CCC3(CC2)CC(CC(=O)NCc2ccccc2)CCO3)n[nH]1 (configuration not stated)	0.0%	13.0%	i	i
Cn1ncc2c(C(=O)NCc3ccc(Cl)cc3)cc(-c3cccc(F)c3)nc21	.	39.8µM*	31.6µM*	.
N#Cc1cccnc1-c1ccc(C(=O)N2CCC(NC(=O)c3ccccn3)CC2)cc1	.	?	-21.9%	.
Cc1cccc(C(=O)NCc2nnc3c(-c4nc(C(C)C)no4)cccn23)c1	6.5%	i	i	i
Cc1noc2c(NC3CCN(C)CC3)cc(-c3ccccc3)nc12	0.6%[70.6 µM]	100µM*	?	i
